An excerpt weighted towards active compounds, which were near 3% of everything screened.
SENP6 inh = inhibitors of human SENP6 protease; actives 1.8% (n = 330,000); Recombinant SENP6 catalytic domain, aminoluciferin luminescence; inhibition, % at 10 µM; AID 2599; Q9GZR1;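 active = inhibition above about 50% at the single tested dose, limit read from the data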;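 also: plate controls were DMSO wells with enzyme for no effect and DMSO wells lacking enzyme for full effect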
SENP8 block-1 = inhibitors of human SENP8 protease; Q96LD8; recombinant SENP8, Nedd8 substrate fluorescence; inhibition, % at 20 µM; actives 0.64% (n = 360,000); AID 602440; in the data active = inhibition mostly above about 40%, no sharp cut-off; inactive = mostly below about 27%
SENP7 inh = inhibitors of human SENP7 protease | AID 434973 | Q9BQF6 | recombinant SENP7, Z-RLRGG-aminoluciferin luminescence, 40 min | inhibition, % at 5 µM | actives 1.5% (n = 330,000);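 active = inhibition above about 50% at the single test dose, limit read from the data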;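 also: plate controls were DMSO with enzyme for no effect and no enzyme buffer wells for full effect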
Target sequence (Q9BQF6 706-1050 limits assumed): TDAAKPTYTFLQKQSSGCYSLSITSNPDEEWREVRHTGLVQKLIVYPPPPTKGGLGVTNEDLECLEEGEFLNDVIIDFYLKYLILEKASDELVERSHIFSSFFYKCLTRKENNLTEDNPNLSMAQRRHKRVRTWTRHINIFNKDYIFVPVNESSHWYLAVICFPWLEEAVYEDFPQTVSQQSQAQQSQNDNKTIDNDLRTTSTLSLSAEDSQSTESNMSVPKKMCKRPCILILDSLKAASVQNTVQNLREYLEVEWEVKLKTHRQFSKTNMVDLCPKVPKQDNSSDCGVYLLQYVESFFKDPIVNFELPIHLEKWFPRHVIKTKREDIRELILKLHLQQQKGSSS
SENP8 block-2 = blocks the human protease SENP8; actives 1.2% (n = 330,000); inhibition, % at 10 µM; AID 2540; purified SENP8, Z-RLRGG-aminoluciferin cleavage, luminescence; in the data active = inhibition above about 50%
PPC-1+TRAIL kill = kills PPC-1 cancer cells in the presence of TRAIL. actives 0.41% (n = 220,000). AID 1443. cell killing (% activity), % at 4 µM or 5 µM. PPC-1 cells + TRAIL, ATPLite viability luminescence;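 active = cell killing above 50% in the first pass at 4 µM, then a duplicate retest at 5 µM averaging 50% or more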;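 also: plate controls were cells with TRAIL plus DMSO for no effect and medium-only wells lacking cells for full effect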
C8 TRAIL sens = caspase-8 TRAIL sensitization; AID 624354; inhibition (viability loss, TRAIL sensitization), % at 10 µM; NB7+C8 cells + TRAIL, ATPlite viability luminescence; actives 1% (n = 360,000);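 active = compounds causing at least 50% loss of cell viability in the single-dose screen, relative to plate controls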
SENP8 conf = confirmation of human SENP8 protease inhibitors; shares compounds with SENP7 inh; Recombinant SENP8, Z-RLRGG-aminoluciferin luminescence, 60 min; inhibition, % at 12.5 µM; actives 40% (n = 6,200);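 active = mean inhibition across replicates above about 50%, limit read from the data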
SENP6 confirm = confirmation of human SENP6 protease inhibitors. shares compounds with SENP7 inh. recombinant SENP6, Z-RLRGG-aminoluciferin luminescence. inhibition, % at 12.5 µM. actives 58% (n = 6,200). AID 488915
SENP7 conf = human SENP7 inhibition, confirmed | actives 69% (n = 6,200) | recombinant SENP7, Z-RLRGG-aminoluciferin luminescence, 40 min | inhibition, % at 12.5 µM | shares compounds with SENP7 inh
Casp3 select = inhibits human caspase-3 in SENP selectivity test | shares compounds with SENP7 inh | purified caspase-3, Z-DEVD-aminoluciferin luminescence, 60 min | inhibition, % at 12.5 µM | actives 60% (n = 6,200);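 active = mean inhibition above about 50%, limit read from the data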;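 also: plate controls were enzyme with DMSO for no effect and wells without caspase-3 for full effect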
Luc interf = counter-screen for SENP inhibitors: luminescence interference; shares compounds with SENP7 inh; Pre-incubated SENP8/Z-RLRGG-aminoluciferin, luciferase luminescence interference; inhibition, % at 12.5 µM; actives 39% (n = 6,200); AID 488919;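 active = mean inhibition above about 50% when retested at one dose, limit read from the data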;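 also: plate controls were DMSO wells with completed reaction for no effect and substrate without enzyme for full effect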
An asterisk follows results filed as active.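 The calls were made as follows, unless noted: active = mean inhibition above about 50% in the one-dose retest (limit read from the data); inactive = the rest.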

What do the screens show for `Cc1ccc(OCC(=O)c2cc(C)n(C3CC3)c2C)c([N+](=O)[O-])n1`?
SENP6 inh: 4; SENP8 block-1: 15; SENP7 inh: 4; SENP8 block-2: -2; PPC-1+TRAIL kill: 17; C8 TRAIL sens: 0

How did CC(=O)Nc1cccc(-c2csc(Nc3ccccn3)n2)c1 do in these assays?
SENP6 inh: 84*; SENP8 block-1: 4; SENP7 inh: 92*; SENP8 block-2: 79*; PPC-1+TRAIL kill: 39; C8 TRAIL sens: 22; SENP8 conf: 88*; SENP6 confirm: 87*; SENP7 conf: 98*; Casp3 select: 68*; Luc interf: 88*

Results for COC(=O)c1ccc(C(=O)NC(=S)Nc2nc3c(s2)CCCC3)cc1 ?
SENP8 block-1: 36; PPC-1+TRAIL kill: -7; C8 TRAIL sens: 13

Results for CCOC(=O)c1sc(NC(=O)c2ccco2)nc1C ?
SENP6 inh: 59*; SENP8 block-1: -49; SENP7 inh: 54*; SENP8 block-2: 9; PPC-1+TRAIL kill: 8; C8 TRAIL sens: 24; SENP8 conf: 6; SENP6 confirm: 6; SENP7 conf: -6; Casp3 select: 5; Luc interf: -3

Results for COc1ccc(NC(=O)Nc2ccc(F)cc2F)cc1 ?
SENP6 inh: 74*; SENP8 block-1: 6; SENP7 inh: 80*; SENP8 block-2: 59*; PPC-1+TRAIL kill: 19; C8 TRAIL sens: 6; SENP8 conf: 58*; SENP6 confirm: 71*; SENP7 conf: 93*; Casp3 select: 80*; Luc interf: 26

How did CCc1nnc(NC(=O)c2cc(-c3ccccc3)nn2-c2ccccc2)s1 do in these assays?
SENP6 inh: -19; SENP8 block-1: 3; SENP7 inh: 99*; SENP8 block-2: 0; PPC-1+TRAIL kill: 1; C8 TRAIL sens: 12; SENP8 conf: -20; SENP6 confirm: -12; SENP7 conf: -15; Casp3 select: 1; Luc interf: -7

What do the screens show for `C/C(=N\NC(=O)C1CC1)c1ccccc1O`?
SENP6 inh: -14; SENP8 block-1: 7; SENP7 inh: -8; SENP8 block-2: -12; PPC-1+TRAIL kill: 7; C8 TRAIL sens: 0

What do the screens show for `O=C(Nc1ccc(OC(F)F)c(Cl)c1)c1ccccn1`?
SENP6 inh: 85*; SENP8 block-1: 12; SENP7 inh: 85*; SENP8 block-2: 79*; PPC-1+TRAIL kill: 18; C8 TRAIL sens: 25; SENP8 conf: 74*; SENP6 confirm: 75*; SENP7 conf: 95*; Casp3 select: 68*; Luc interf: 27

How did CCOc1ccc(NC(=O)c2ccc(CN3CCc4ccccc4C3)cc2)cc1 do in these assays?
SENP6 inh: -11; SENP8 block-1: 9; SENP7 inh: 8; SENP8 block-2: -4; C8 TRAIL sens: 25

How did COc1ccc(C(=O)C2CCCN(C(=O)c3ccc4nccnc4c3)C2)c(C)c1 (stereo not given) do in these assays?
SENP6 inh: 57*; SENP8 block-1: -2; SENP7 inh: -7; SENP8 block-2: 7; C8 TRAIL sens: 1; SENP8 conf: -21; SENP6 confirm: -17; SENP7 conf: -8; Casp3 select: -8; Luc interf: -5

Results for CCN(CC)CCNc1ccc2nnc(CCNS(=O)(=O)c3ccc(C)cc3)n2n1 ?
SENP6 inh: 8; SENP8 block-1: 26; SENP7 inh: 6; SENP8 block-2: 8; PPC-1+TRAIL kill: -6; C8 TRAIL sens: 0

Compound activity from PubChem BioAssay.
